MEP2-GFP yeast – alters MEP2-GFP fluorescence in TOR pathway yeast screen; 330,000 tested, 0.51% active; GFP response vs DMSO, % at 10 µM; S. cerevisiae MEP2-GFP strain, flow cytometry GFP, 3 h; 100% = DMSO control level;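 active = GFP response versus DMSO above a set limit, roughly screen mean plus 3 SD, cut at about 180% in these data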;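 also: median GFP fluorescence of the barcode-gated MEP2-GFP cells per well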
CIT2 TOR yeast – alters CIT2-GFP fluorescence in TOR pathway yeast screen | S. cerevisiae CIT2-GFP strain, flow cytometry, 3 h; 100 means same as DMSO wells | GFP response vs DMSO, % at 10 µM | 320,000 tested, 0.065% active | AID 2029;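 active = GFP response relative to DMSO above a set limit, near the screen mean plus 3 SD, cut at about 150% in these data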;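 also: ratio of well median GFP fluorescence to mean of DMSO wells on the plate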
AGP1-GFP MLPCN – yeast TOR pathway AGP1-GFP modulation | S. cerevisiae AGP1-GFP multiplex flow cytometry, 3 h; GFP as percent of DMSO wells | GFP response vs DMSO, % at 10 µM | 320,000 tested, 0.02% active | AID 2066;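 active = GFP response relative to DMSO above a set limit, near screen average plus 3 SD, cut at about 150% in these data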;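 also: median GFP channel fluorescence of the gated AGP1 strain per well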
RPL19A-GFP yeast – alters RPL19A-GFP fluorescence in TOR pathway yeast screen | S. cerevisiae RPL19A-GFP strain, flow cytometry, 3 h; hits give low values | percent response vs DMSO, % at 10 µM | 330,000 tested, 0.3% active | AID 2025;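 active = percent response vs DMSO below 50%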;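 also: median channel GFP fluorescence of the barcoded RPL19A-GFP strain; ratio of sample median GFP to plate DMSO average so 100% = DMSO; lower means less RPL19A-GFP as with rapamycin TOR inhibition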
LAP4-GFP MLPCN – yeast TOR pathway LAP4-GFP modulation; S. cerevisiae LAP4-GFP multiplex, flow cytometry GFP, 3 h; median GFP as percent of DMSO wells; GFP response vs DMSO, % at 10 µM; 320,000 tested, 0.34% active; AID 2023;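 active = GFP response vs DMSO above a set limit, about the screen mean plus 3 SD, cut at about 150% in these data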
LAP4 cherry2 – second confirmation of modulators of TOR reporter LAP4-GFP in yeast; GFP response vs DMSO, % at 10 µM; 590 tested, 20% active; shares compounds with LAP4-GFP MLPCN; S. cerevisiae LAP4-GFP strain, flow cytometry GFP, 3 h;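 active = GFP signal as percent of the solvent control above about 150%, meaning raised reporter expression, limit read from the data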;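 also: ratio of well median GFP fluorescence to plate DMSO mean so 100% = DMSO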
MEP2 cherry2 – reconfirmed MEP2-GFP TOR pathway modulator in yeast; shares compounds with LAP4-GFP MLPCN; S. cerevisiae MEP2-GFP strain, flow cytometry GFP, 3 h; GFP response vs DMSO, % at 10 µM; 590 tested, 10% active; AID 2622;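 active = GFP signal above 150% of the solvent control wells, that is a rise of more than half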;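 also: median channel GFP fluorescence of all gated yeast cells per well; ratio of median GFP to plate DMSO average so 100% = DMSO level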
RPL19A GFP CP2 – yeast RPL19A-GFP TOR reporter modulation, second cherry pick; shares compounds with LAP4-GFP MLPCN; S. cerevisiae RPL19A-GFP strain, flow cytometry GFP, 3 h; hits give low values; 100% means same as DMSO wells; GFP response vs DMSO, % at 10 µM; 590 tested, 3% active; AID 2623;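 active = under 65% GFP response relative to DMSO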;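 also: median GFP channel fluorescence per well over the all cells gate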
CIT2-GFP pick2 – yeast CIT2-GFP TOR reporter modulation, second cherry pick | shares compounds with LAP4-GFP MLPCN | S. cerevisiae CIT2-GFP strain, flow cytometry GFP, 3 h; DMSO control wells read 100% | GFP response vs DMSO, % at 10 µM | 590 tested, 8% active | AID 2624;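 active = GFP response vs DMSO above about 150%, limit read from the data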;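 also: median green fluorescence per well over all gated yeast cells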
AGP1 GFP CP2 – yeast AGP1-GFP TOR reporter modulation, second cherry pick | shares compounds with LAP4-GFP MLPCN | S. cerevisiae AGP1-GFP strain, flow cytometry GFP, 3 h | percent response vs DMSO, % at 10 µM | 590 tested, under 10 active;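 active = over 150 percent of DMSO response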;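 also: median GFP channel fluorescence over all cells without mother daughter split; sample median GFP divided by mean DMSO control so 100% equals DMSO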
s288c autofluor – counter-screen for compound autofluorescence in yeast s288c cells; shares compounds with LAP4-GFP MLPCN; S. cerevisiae s288c, 520 nm autofluorescence, flow cytometry, 3 h; hits give high values; zero means same as solvent-only cells; fluorescence change (kMESF span) at 33 µM; 610 tested, under 10 active;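 active = fluorescence span over the dose series, or activity score, above about 33, limit read from the data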
s288c autofl DR – TOR screen hit shows autofluorescence in yeast s288c; shares compounds with LAP4-GFP MLPCN; S. cerevisiae s288c parental, compound autofluorescence, flow cytometry, 3 h; 110 tested, under 10 active; fluorescence change (span) at 33 µM;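 active = fluorescence change span, or the activity score built from it, above 25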
TORC1 bypass gr – compounds blocking wildtype yeast growth but not TORC1 bypass cells. S. cerevisiae BY4741 spot growth rating, 48-72 h; hits give low values. growth rating (0-3) at 30 µM. shares compounds with LAP4-GFP MLPCN. 120 tested, under 10 active;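 active = growth rating at most 1 for wild type yeast while the TORC1 bypass strain still grows fully, rated 3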
* = called active by the depositor. Compounds with a hit are over-represented: about 0.92% of the library has one in this group of screens.

Screening O=C(CNC(=O)C1CCCCC1)NC1CCCCC1 returned MEP2-GFP yeast 105, CIT2 TOR yeast 103, AGP1-GFP MLPCN 100, RPL19A-GFP yeast 100 and LAP4-GFP MLPCN 99.
Screening CCCN1CCN(S(=O)(=O)c2ccc3c(c2)NC(=O)C(C)C(=O)N3)CC1 (stereo not given) returned MEP2-GFP yeast 103, CIT2 TOR yeast 112, AGP1-GFP MLPCN 103, RPL19A-GFP yeast 101 and LAP4-GFP MLPCN 103.
For O=c1cc(CSc2ccc(Cl)cc2)nc(-c2ccccn2)[nH]1 the results were MEP2-GFP yeast 87, CIT2 TOR yeast 88, AGP1-GFP MLPCN 74, RPL19A-GFP yeast 83, LAP4-GFP MLPCN 211*, LAP4 cherry2 264*, MEP2 cherry2 169*, RPL19A GFP CP2 86, CIT2-GFP pick2 121, AGP1 GFP CP2 107, s288c autofluor -0.3, s288c autofl DR 0.59 and TORC1 bypass gr 0.
Screening COc1ccc(CC(=O)NC(C)c2ccc(S(N)(=O)=O)cc2)cc1S(=O)(=O)N1CCOCC1 (stereo not given) returned MEP2-GFP yeast 90, CIT2 TOR yeast 95, AGP1-GFP MLPCN 91, RPL19A-GFP yeast 94 and LAP4-GFP MLPCN 89.
Cc1nc2ccc(CN(C)c3ccc(C(=O)N[C@@H](CCC(=O)O)C(=O)O)s3)cc2c(=O)[nH]1 was read as MEP2-GFP yeast 97, CIT2 TOR yeast 84, AGP1-GFP MLPCN 86, RPL19A-GFP yeast 100 and LAP4-GFP MLPCN 110.
Screening O=C(N[C@@H](Cc1ccccc1)C(=O)N[C@@H](Cc1ccccc1)C(=O)O)OCc1ccccc1 returned MEP2-GFP yeast 106, CIT2 TOR yeast 101, AGP1-GFP MLPCN 107, RPL19A-GFP yeast 105 and LAP4-GFP MLPCN 99.
For O=C1ON=C(c2ccccc2)/C1=C/c1ccc(O)c(O)c1 the results were MEP2-GFP yeast 97, CIT2 TOR yeast 111, AGP1-GFP MLPCN 91, RPL19A-GFP yeast 90 and LAP4-GFP MLPCN 136.
`C/C(=N/NC(=O)c1ccc(C(C)(C)C)cc1)c1ccccn1` gave MEP2-GFP yeast 104, CIT2 TOR yeast 95, AGP1-GFP MLPCN 96, RPL19A-GFP yeast 99, LAP4-GFP MLPCN 194* and s288c autofluor 0.82.
For CCc1nc2ccccc2c2nc3ccccc3n12 the results were MEP2-GFP yeast 102, CIT2 TOR yeast 96, AGP1-GFP MLPCN 97, RPL19A-GFP yeast 102 and LAP4-GFP MLPCN 103.
`CC(=O)c1ccc(N2CCN(C(=O)C3CCN(S(=O)(=O)c4ccc5c(c4)CC(C)N5C(C)=O)CC3)CC2)cc1` (stereo not given) gave MEP2-GFP yeast 94, CIT2 TOR yeast 90, AGP1-GFP MLPCN 109, RPL19A-GFP yeast 86, LAP4-GFP MLPCN 183*, LAP4 cherry2 104, MEP2 cherry2 105, RPL19A GFP CP2 100, CIT2-GFP pick2 107 and AGP1 GFP CP2 99.
`O=c1cc(/N=C/c2coc3cc(Br)ccc3c2=O)[nH]c(=S)[nH]1` gave MEP2-GFP yeast 96, CIT2 TOR yeast 95, AGP1-GFP MLPCN 100, RPL19A-GFP yeast 97 and LAP4-GFP MLPCN 96.
For COc1ccccc1C1=NN(C(=O)c2ccccc2)C(c2ccc(Br)cc2)C1 (stereo not given) the results were MEP2-GFP yeast 111, CIT2 TOR yeast 104, AGP1-GFP MLPCN 102, RPL19A-GFP yeast 109 and LAP4-GFP MLPCN 97.
O=C(O)C1C2CCC(O2)C1C(=O)Nc1ccc(O)cc1 (stereo not given) was read as MEP2-GFP yeast 97, CIT2 TOR yeast 86, AGP1-GFP MLPCN 88, RPL19A-GFP yeast 95 and LAP4-GFP MLPCN 90.
`Cc1ccc(NC(=O)CN(C)S(=O)(=O)c2ccc(Br)s2)cc1F` gave MEP2-GFP yeast 97, CIT2 TOR yeast 90, AGP1-GFP MLPCN 99, RPL19A-GFP yeast 101 and LAP4-GFP MLPCN 111.
`Cc1ccc(C2=NOC(=O)/C2=C\c2ccc(C)o2)cc1` gave MEP2-GFP yeast 74, CIT2 TOR yeast 58, AGP1-GFP MLPCN 78, RPL19A-GFP yeast 88, LAP4-GFP MLPCN 203*, s288c autofluor 4.3, s288c autofl DR 1.8 and TORC1 bypass gr 3.
`COc1ccccc1C(=O)Nc1ccnn1C1CCN(Cc2ncc[nH]2)CC1` gave MEP2-GFP yeast 99, CIT2 TOR yeast 98, AGP1-GFP MLPCN 99, RPL19A-GFP yeast 99 and LAP4-GFP MLPCN 89.
For N#Cc1ccc(N/N=C/c2cn(-c3ccccc3)nc2-c2ccccc2)c([N+](=O)[O-])c1 the results were MEP2-GFP yeast 106, CIT2 TOR yeast 108, AGP1-GFP MLPCN 102, RPL19A-GFP yeast 105 and LAP4-GFP MLPCN 92.
`Nc1nc(NCc2ccccc2)nc(Nc2ccc(F)cc2)c1[N+](=O)[O-]` gave MEP2-GFP yeast 106, CIT2 TOR yeast 104, AGP1-GFP MLPCN 113, RPL19A-GFP yeast 105 and LAP4-GFP MLPCN 101.
COc1cc(C(=O)NCc2nnc(SCC(=O)Nc3nccs3)o2)cc(OC)c1OC was read as MEP2-GFP yeast 169, CIT2 TOR yeast 98, AGP1-GFP MLPCN 76, RPL19A-GFP yeast 50, LAP4-GFP MLPCN 87, LAP4 cherry2 101, MEP2 cherry2 100, RPL19A GFP CP2 99, CIT2-GFP pick2 110 and AGP1 GFP CP2 97.

Compound activity from PubChem BioAssay.
